# From paper PMC8384837, “Expanding the binding specificity for RNA recognition by a PUF domain”
# Columns and labels:
# Assay in all cases: yeast three-hybrid, YBZ-1, SC-Leu-His + 0.5 mM 3-AT, 4 days
# Details in all cases: tags: N-Gal4 AD-HA kept; label: inside an RPR1-promoter hybrid RNA with tandem MS2 sites; ssRNA
# PUM1 PUF domain R7-SRP = PUM1 PUF domain R7-SRP (Homo sapiens, UniProt Q14671 828-1176, N1080R;E1083P)
# In short: (§1)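 The interaction score is the logarithmic change in variant frequency from input to selection. It uses log2, with a pseudocount of 1 for absent variants, and frequencies came from PCR-amplified, Illumina-sequenced repeat regions. The libraries were Pumilio-1 PUF domains randomized at the three base-contacting residues per repeat, co-expressed with matching RNA elements in strain YBZ-1 (LexA–MS2 coat fusion, HIS3 reporter). Plating lasted four days on SC-Leu (input) or SC-Leu-His + 0.5 mM 3-AT (selection).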
# PUM1 PUF domain R5-RHD = PUM1 PUF domain R5-RHD (Homo sapiens, UniProt Q14671 828-1176, C1007R;R1008H;Q1011D)
# In short: as §1
# PUM1 PUF domain R8-PYA = PUM1 PUF domain R8-PYA (Homo sapiens, UniProt Q14671 828-1176, N1122P;Q1126A)
# In short: as §1
# PUM1 PUF domain R4-RHS = PUM1 PUF domain R4-RHS (Homo sapiens, UniProt Q14671 828-1176, N971R;Q975S)
# In short: as §1
# PUM1 PUF domain R3-IYG = PUM1 PUF domain R3-IYG (Homo sapiens, UniProt Q14671 828-1176, C935I;R936Y;Q939G)
# In short: as §1
# PUM1 PUF domain R6-TFC = molecular target: T1, PUM1 PUF domain R6-TFC (Homo sapiens, UniProt Q14671 828-1176, N1043T;Y1044F;Q1047C)
# T1 sequence: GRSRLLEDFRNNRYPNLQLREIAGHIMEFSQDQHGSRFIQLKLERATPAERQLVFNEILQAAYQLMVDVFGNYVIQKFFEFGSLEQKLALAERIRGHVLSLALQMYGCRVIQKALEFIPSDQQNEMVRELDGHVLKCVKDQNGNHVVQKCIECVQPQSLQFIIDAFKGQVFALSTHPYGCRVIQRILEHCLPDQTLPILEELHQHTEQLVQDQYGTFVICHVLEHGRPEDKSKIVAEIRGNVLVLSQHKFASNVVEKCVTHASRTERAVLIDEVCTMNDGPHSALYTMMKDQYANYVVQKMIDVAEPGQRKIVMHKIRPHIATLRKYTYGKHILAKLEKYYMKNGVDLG
# In short: as §1
# PUM1 PUF domain R1-TIE = PUM1 PUF domain R1-TIE (Homo sapiens, UniProt Q14671 828-1176, S863T;R864I;Q867E)
# In short: as §1
# PUM1 PUF domain R8-FHR = PUM1 PUF domain R8-FHR (Homo sapiens, UniProt Q14671 828-1176, N1122F;Y1123H;Q1126R)
# In short: as §1
sequence,measurement,setting,value
GGCUAGAACUAGUGGAUCCCCCGGCGCCCGGCGGCUCGAGCCCGGGUAAGUUUAAAUAGUCUGCAUGCCGCCGGGCGCCAUGCCUGCAGGUCGACUCUAGAAAACAUG,binding signal,PUM1 PUF domain R7-SRP,3.52 log2 enrichment (interaction score)
GGCUAGAACUAGUGGAUCCCCCGGCGCCCGGCGGCUCGAGCCCGGGUAAGUGUGAAUAGUCUGCAUGCCGCCGGGCGCCAUGCCUGCAGGUCGACUCUAGAAAACAUG,binding signal,PUM1 PUF domain R5-RHD,5.63 log2 enrichment (interaction score)
GGCUAGAACUAGUGGAUCCCCCGGCGCCCGGCGGCUCGAGCCCGGGUAAGUGUAAAUAGUCUGCAUGCCGCCGGGCGCCAUGCCUGCAGGUCGACUCUAGAAAACAUG,binding signal,PUM1 PUF domain R8-PYA,2.27 log2 enrichment (interaction score)
same,binding signal,PUM1 PUF domain R4-RHS,2.87 log2 enrichment (interaction score)
same,binding signal,PUM1 PUF domain R3-IYG,4.83 log2 enrichment (interaction score)
GGCUAGAACUAGUGGAUCCCCCGGCGCCCGGCGGCUCGAGCCCGGGUAAGUGAAAAUAGUCUGCAUGCCGCCGGGCGCCAUGCCUGCAGGUCGACUCUAGAAAACAUG,binding signal,PUM1 PUF domain R6-TFC,5.07 log2 enrichment (interaction score)
GGCUAGAACUAGUGGAUCCCCCGGCGCCCGGCGGCUCGAGCCCGGGUAAGUGUACAUAGUCUGCAUGCCGCCGGGCGCCAUGCCUGCAGGUCGACUCUAGAAAACAUG,binding signal,PUM1 PUF domain R4-RHS,2.12 log2 enrichment (interaction score)
GGCUAGAACUAGUGGAUCCCCCGGCGCCCGGCGGCUCGAGCCCGGGUAAGUGUAAAUUGUCUGCAUGCCGCCGGGCGCCAUGCCUGCAGGUCGACUCUAGAAAACAUG,binding signal,PUM1 PUF domain R1-TIE,4.28 log2 enrichment (interaction score)
GGCUAGAACUAGUGGAUCCCCCGGCGCCCGGCGGCUCGAGCCCGGGUAAGUGUAACUAGUCUGCAUGCCGCCGGGCGCCAUGCCUGCAGGUCGACUCUAGAAAACAUG,binding signal,PUM1 PUF domain R3-IYG,0.48 log2 enrichment (interaction score)
GGCUAGAACUAGUGGAUCCCCCGGCGCCCGGCGGCUCGAGCCCGGGUAAGCGUAAAUAGUCUGCAUGCCGCCGGGCGCCAUGCCUGCAGGUCGACUCUAGAAAACAUG,binding signal,PUM1 PUF domain R8-FHR,3.71 log2 enrichment (interaction score)
